Results on 74 compounds are retold here after PubChem BioAssay AID488969 (Vanderbilt High Throughput Screening Facility, 2010).

Over roughly 110,000 compounds, “z-score” has its median near -0.1; the highest 2% begin near 2. The full list was thinned out, with the highest values kept by preference. The source made the active and inactive calls.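 Rule for the calls: active = z-score in the third read window above 3 or below -3; inactive = the rest.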

For the assay, the target named is Metabotropic glutamate receptor 8 (Rattus norvegicus) (UniProt P70579). The experiment in a line: rat mGluR8 modulators via GIRK flux, primary screen, cell-based, thallium flux, HTS (AID 488969). Particulars: HEK293 rat mGluR8, GIRK (G protein-gated inwardly rectifying potassium channel) thallium flux, FluoZin2; at 10 µM; stronger effect = higher value.
Chain of Metabotropic glutamate receptor 8 (Rattus norvegicus) (P70579 whole entry, looked up): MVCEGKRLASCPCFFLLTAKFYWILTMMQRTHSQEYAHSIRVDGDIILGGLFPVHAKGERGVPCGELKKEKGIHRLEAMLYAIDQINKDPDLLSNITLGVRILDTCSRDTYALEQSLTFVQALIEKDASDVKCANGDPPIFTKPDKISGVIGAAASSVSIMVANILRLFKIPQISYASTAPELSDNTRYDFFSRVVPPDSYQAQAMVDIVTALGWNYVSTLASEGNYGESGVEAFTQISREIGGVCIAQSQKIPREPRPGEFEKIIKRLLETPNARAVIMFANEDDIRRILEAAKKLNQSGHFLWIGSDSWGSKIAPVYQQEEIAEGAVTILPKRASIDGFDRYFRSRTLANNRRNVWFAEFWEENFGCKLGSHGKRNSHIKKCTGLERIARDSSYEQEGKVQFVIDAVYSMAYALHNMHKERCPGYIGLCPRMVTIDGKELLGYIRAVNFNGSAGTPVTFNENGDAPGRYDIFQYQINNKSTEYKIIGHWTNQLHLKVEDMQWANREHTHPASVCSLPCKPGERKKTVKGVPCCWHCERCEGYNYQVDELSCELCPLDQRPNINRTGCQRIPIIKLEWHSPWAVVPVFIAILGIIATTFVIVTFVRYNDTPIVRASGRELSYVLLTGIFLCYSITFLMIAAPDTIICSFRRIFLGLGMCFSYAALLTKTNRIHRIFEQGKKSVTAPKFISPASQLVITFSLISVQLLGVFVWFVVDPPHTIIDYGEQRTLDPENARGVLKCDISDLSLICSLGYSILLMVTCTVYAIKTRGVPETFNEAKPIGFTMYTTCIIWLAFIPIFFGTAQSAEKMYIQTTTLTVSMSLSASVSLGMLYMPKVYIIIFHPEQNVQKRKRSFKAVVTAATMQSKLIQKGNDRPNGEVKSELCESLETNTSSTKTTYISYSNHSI
Compound `Oc1ccc(C2NCc3ccccc3-n3cccc32)cc1Cl` (centres undefined) showed a z-score of 1.68. Next, `O=C(NC(Cc1ccccc1)C(=O)N1CCC2(CC1)OCCO2)C1CCCCC1` (centres undefined): 0.317. The compound `O=C(COc1ccc(Cl)cc1)N1CCN(C/C=C/c2ccccc2)CC1` yielded a z-score of -0.0408. In turn, `O=C1C2CCCN2C(c2cccc(Cl)c2)N1c1ccccn1` (centres undefined) had a z-score of -0.498. With `CCCCCCN=C(C)c1c(O)n(CCCC)c(=O)[nH]c1=O`, the z-score was -2.32.

Compound `CCN1C(=O)C(=Cc2cc(C)n(C3CC3)c2C)C(=O)N(CC)C1=S` returned a z-score of -0.0808. Compound `Cc1ccc(-n2c(/C=C/c3ccc4c(c3)OCO4)nc3ccccc3c2=O)cc1` returned a z-score of -0.143. Next, `O=C(CN1C(=O)CN=C(c2ccccc2Cl)c2cc(Cl)ccc21)NCc1ccco1`: 2.98; `O=C1CN=C(c2ccccc2)c2ccccc2N1Cc1ccc(C(F)(F)F)cc1`: 0.646. Consider `CC1=NN(c2ccccc2)C(=O)C1/C=C1/C(=O)NC(=O)N(c2cccc(C)c2)C1=O` (centres undefined), for which the z-score is -0.395. Compound `N#Cc1cc(F)c(N2CCNCC2)cc1Cl` showed a z-score of 2.17. Next, `CN1CCN(Cc2nnc3n2-c2ccc(Cl)cc2C(c2ccccc2)=NC3)CC1`: -0.238; `CC(=O)N1CC(=O)Nc2ccc(Cl)cc2C1c1ccc(F)cc1` (centres undefined): -0.284. Regarding `Cc1cc(C(=O)N2CCC3(CC2)OCCO3)cs1`, the z-score is 0.652. Consider `CN1/C(=C\C=C\C2=[N+](C)c3ccc4ccccc4c3C2(C)C)C(C)(C)c2ccccc21`, for which the z-score is 5.85 (active).

`COc1cccc(-n2c(O)c(C=NCc3ccc4c(c3)OCO4)c(=O)[nH]c2=O)c1` returned a z-score of -0.566.

Turning to `CN(C(=O)Oc1ccc(Cl)c2cccnc12)c1ccccc1`, the z-score was -0.251.

`CCCC(=O)Nc1cc(C(=O)N2CCC3(CC2)OCCO3)ccc1S(=O)(=O)c1ccc(C)cc1` came in with a z-score of -0.0584.

`CCOc1ccc(N=Cc2c(O)n(C(C)(C)C)c(=O)[nH]c2=O)cc1` came in with a z-score of -0.283. `CCC(C)c1ccc(N2C(=O)NC(=O)/C(=C/c3cccn3CCOc3ccc(C)cc3)C2=O)cc1` (centres undefined) registered a z-score of 0.272.

For the compound `Clc1ccc2c(c1)C(c1ccccc1Cl)=NCc1nncn1-2`, the z-score was 1.46. In the case of `CC(C)c1cccc(C(C)C)c1OCCn1ccnc1` it was 2.23. In the case of `CCOC(=O)c1c(C)n(CCN2CCN(C)CC2)c2ccc(OC)cc12` it was 1.21; in that of `CN1CCC(N(C)c2nc(-c3ccc([N+](=O)[O-])cc3)nc3ccccc23)CC1`, 0.562. On to `O=C(COC(=O)Cc1ccccc1)NC12CC3CC(CC(C3)C1)C2`, for which the z-score turned out to be -0.0902. Next, `CC(=NCC1CCCO1)c1c(O)n(-c2ccc(C)cc2)c(=O)[nH]c1=O` (centres undefined): 2.68; `CCOc1cc(C2NCc3ccccc3-n3cccc32)ccc1O` (centres undefined): 1.71; `CCN(CC)c1ccc(N=Cc2c(O)n(-c3ccc(Cl)cc3)c(=O)[nH]c2=O)cc1`: 0.126. In turn, `CCC(C)N1C(=O)/C(=C/c2ccc3c(c2)CCN3CCCCl)C(=O)NC1=S` (centres undefined) gave a z-score of -0.358.

`CON(C)C(=O)Nc1ccc(Cl)cc1` came in with a z-score of 0.516. Next, `C[N+]1=C(/C=C/Nc2ccccc2)C(C)(C)c2ccccc21`: -1.45.

As for `Cc1nn(C2CCOC(C)(C)C2)c2c1C(c1ccc(OC(C)C)cc1)SCC(=O)N2` (centres undefined), the z-score is -0.843. The compound `CC(NC1CCCCC1)C(O)C12CC3CC(CC(C3)C1)C2` (centres undefined) had a z-score of 2.39. In the case of `COc1ccccc1C1=NCc2nnc(C)n2-c2ccc(Cl)cc21` it was 0.478. The compound `C=CCOC(=O)C1=C(C)OC(N)=C(C(=O)OCC)C12C(=O)N(CC(N)=O)c1ccccc12` (centres undefined) returned a z-score of -0.605. Next, `CC/C(=N\Nc1ccccc1)c1c(O)n(C)c(=O)n(C)c1=O`: -0.0457; `O=C(c1cc2ccccc2oc1=O)N1CCC2(CC1)OCCO2`: 0.602. In the case of `CCOC(=O)c1c(C)n(CCOC)c2ccc(O)cc12` it was 0.821. With `O=C(Nc1ccc(Cl)cc1)Nc1nccs1`, the z-score is 8.34 (active). Next, `COc1ccc(CC2C(=O)NC(=O)NC2=O)c(OC)c1`: 13.6 (active); `CC(C)CC(=O)NC(Oc1ccc(Cl)cc1)C(Cl)(Cl)Cl` (centres undefined): -0.379. In the case of `COc1ccc(CCN(C)Cc2c(F)cccc2F)cc1OC`, the z-score was 0.419. On to `O=C(Cn1c(=S)[nH]c2ccccc2c1=O)N1CCC2(CC1)OCCO2`, for which the z-score is 0.264. In the case of `CNCC(O)c1cccc(OC(=O)c2ccccc2C)c1` (centres undefined) it was 2.34; in that of `c1ccc(C2NCc3ccccc3-n3cccc32)cc1` (centres undefined), -0.239; in that of `CCCCN1C(=O)NC(=O)/C(=C/c2cnc(SC)nc2)C1=O`, -0.221. In turn, `CCN1CC=C(c2c[nH]c3ccccc23)CC1` yielded a z-score of 2.05. As for `Cc1cccc(N2C(=O)NC(=O)/C(=C\c3cccn3-c3ccc(Cl)cc3)C2=O)c1`, the z-score is -0.0172. For `CCS(=O)(=O)N1CCCC(C(=O)N2CCC3(CC2)OCCO3)C1` (centres undefined), the z-score is 0.0065. `CC(=NCC1CCCO1)c1c(O)n(-c2ccccc2)c(=O)[nH]c1=O` (centres undefined) registered a z-score of 0.0257. `CCc1ccc(N2C(=O)NC(=O)C(Cc3ccc(OC)cc3OC)C2=O)cc1` (centres undefined) had a z-score of -0.562. Next, `c1cc2c(cc1CCNC1C3CC4CC(C3)CC1C4)OCO2` (centres undefined): 2.3. In the case of `CCOc1ccc(CC2C(=O)NC(=O)N(c3ccc(CC)cc3)C2=O)cc1` (centres undefined) it was -0.531; in that of `CC1(C)CN=C(Nc2ccc(F)c(F)c2)S1`, -0.117. In the case of `Cn1c(O)c(C=NCCN2CCNCC2)c(=O)n(C)c1=O` it was -0.337.

Regarding `CN1CCCC1C(O)(c1ccccc1)c1ccccc1` (centres undefined), the z-score was -0.0177. In the case of `S=C1CN=C(c2ccccc2)c2cc(Cl)ccc2N1`, the z-score was 4.29 (active). Next, `O=C(C1CCCN(c2nnc(-n3cccc3)s2)C1)N1CCC2(CC1)OCCO2` (centres undefined): 0.546; `CCN(CC)c1ccc(CN2CC=C(c3ccc(F)cc3)CC2)cc1`: 0.0485. As for `CN1CCC(N(C)c2nc(-c3ccccc3)nc3ccccc23)CC1`, the z-score was 0.199. In the case of `O=P(OCC(F)(F)C(F)F)(N1CCCCC1)N1CCCCC1` it was -0.0155. As for `CCOC(=O)C1C2NC(=O)N(Cc3ccccc3)C1(C)Oc1c(OC)cccc12` (centres undefined), the z-score is 0.0221.

`Cc1cc(C)nc(NC2=NCCS2)n1` returned a z-score of 0.179. Next, `CCN1CCN(CC(=O)c2c(C)n(Cc3ccccc3)c3ccc(OC)cc23)CC1`: 0.191; `Cc1cc(C=C2C(=O)NC(=S)NC2=O)c(C)n1-c1ccc2c(c1)OCO2`: -0.495.

Compound `COc1cc(C2NCc3ccccc3-n3cccc32)ccc1O` (centres undefined) came in with a z-score of 1.55. Next, `OCC12CO[C@@H]3c4ccccc4[C@H](OC1)N32` (some centres undefined): -0.0926.

As for `CCCCn1c(C)c(C(=O)OCC)c2c(CN3CCOCC3)c(O)ccc21`, the z-score was 4.12 (active). For `O=C(c1cc([N+](=O)[O-])ccc1N1CCNCC1)N1CCOCC1`, the z-score amounted to -0.253. In turn, `CCOC(=O)C(O)(c1ccc(N(CC)S(=O)(=O)c2ccc(C)cc2)cc1)C(F)(F)F` (centres undefined) gave a z-score of 2.37.

Consider `CC(C)N1C(=O)/C(=C/C=C/c2ccco2)C(=O)N(Cc2ccco2)C1=O`, for which the z-score was 6.08 (active). Take `CCN(CC)Cc1c[nH]c2ccccc12`: the z-score is -0.122. Next, `N=Cc1c(O)n(-c2cccc(Cl)c2)c(=O)[nH]c1=O`: 0.745. Next, `Cn1c(O)c(C=NCc2ccco2)c(=O)n(C)c1=O`: -0.19.
